# Source: PubChem BioAssay (NCATS)
# Several values for one entry are separate records, joined by “and”; a condition that tells them apart may be missing. Equal entries are not always repeated. Results filed as inconclusive are left out. Entries that show only a call come without a potency. Activity calls are given as the source filed them. Calls come from the whole dose curve; as a rule, active = well fitted cell-killing curve with a large enough effect; inconclusive = small, poorly fitted or top-dose-only effect; inactive = no such curve, though single readings can be large or run the other way.
# Experiment: qHTS of pediatric cancer cell lines to identify multiple opportunities for drug repurposing: Primary screen for NB-EBc1 cells (AID 1347095)
# Settings: NB-EBc1 neuroblastoma viability, CellTiter-Glo luminescence, 48 h; series mostly up to 46 µM
# Source text: Drug repurposing or repositioning has been offered as a strategy for drug development in oncology programs. This approach has special potential for childhood cancers and other rare or orphan diseases, where the expected return on new drug development has been a disincentive to pharmaceuticals. […] In this project we exploit the poly-pharmacology of drugs to discover new indications via phenotypic screening of a panel of 19 well-characterized cell lines derived from solid tumors seen in children and adolescents. The goal is to identify approved drugs with previously unrecognized anticancer properties that has the potential to reveal new mechanisms and biological processes involved in carcinogenesis or drug resistance. We employed a titration-based paradigm (quantitative high-throughput screening or qHTS), where all compounds were tested at multiple concentrations for their effect on cell viability. Concentration-response curves (CRCs) were derived directly from the primary screen, and both potency and efficacy values were used to identify compounds with robust bioactivity profiles. We screened the NIH Chemical Genomics Center (NCGC) Pharmaceutical Collection (NPC) and Mechanism Interrogation Plate (MIPE) small molecule collections of approved and investigational compounds against these cell lines; and measured metabolically active cells after 48 hours of compound treatment as a proxy for cell viability. […] Assay Submitter: Nathalia J. Martinez, National Center for Advancing Translational Sciences, National Institutes of Health, Rockville, MD, USA; email: natalia.martinez@nih.gov Shen, M et al. Quantitative high-throughput phenotypic screening of pediatric cancer cell lines identifies multiple opportunities for drug repurposing. Oncotarget 2017 Dec 19;9(4):4758-4772. PMID 29435139.
# The cells were obtained from University of North Carolina (UNC), Pediatric Preclinical Testing Program (PPT), and Coriell Institute (CI). qHTS cell viability assay: Cells were assayed in growth media at a density of 500-1,000 cells/well. Five microliters of cells were dispensed into 1,536-well, white, solid-bottom, TC-treated plates (Greiner Bio One) using a multidrop dispenser and incubated at 37 degrees C, 5% CO2, under a humidified atmosphere for 5 hours. Twenty-three nanoliters of compounds and controls (neutral control DMSO or positive control bortezomib at final concentration of 2.3 µM) were subsequently transferred by Kalypsys pintool. For primary screens, the MIPE collection was tested at 11-point dilutions (final concentrations range from 0.78 nM to 46 µM) and the NPC collection at 8-point dilutions (final concentrations range from 0.59 nM to 46 µM). Compounds tested in follow-up screens were assayed at 11-point dilutions. Cells were incubated for 48 hours, followed by addition of 3 µL of CellTiter-Glo (Promega). After a 15 min incubation at room temperature, samples were analyzed for luminescence intensity using a ViewLux High-throughput CCD imager equipped with clear filters.
# Potency is the fitted concentration of half-maximal effect.
row,Structure (SMILES),Potency
1,Cc1ncc2n1-c1ccc(Cl)cc1C(c1ccccc1F)=NC2,inactive
2,CC[C@H]1C[C@@H]2C[C@H]3c4[nH]c5ccc(OC)cc5c4CCN(C2)[C@@H]13,inactive
3,COC(=O)C1=CCCN(C)C1,inactive
4,Oc1c(Br)cc(Br)cc1Br,inactive
5,COP(=S)(OC)Oc1ccc(Sc2ccc(OP(=S)(OC)OC)cc2)cc1,inactive
6,C#C[C@]1(O)CC[C@H]2[C@@H]3CCC4=CC(=O)CCC4=C3C=C[C@@]21CC,inactive
7,CC(CC(C#N)(c1ccccc1)c1ccccc1)N(C)C (stereo not given),inactive
8,NC(=O)OCCCc1ccccc1,inactive
9,Cc1nc2ccccc2c(=O)n1-c1ccccc1Cl,inactive
10,COc1ccc(OC)c(CC(C)N)c1 (stereo not given),inactive
11,CCOC(=O)c1ncn2c1CN(C)C(=O)c1c(I)cccc1-2,inactive
12,CCC1(c2cccc(O)c2)CCCCN(C)C1 (stereo not given),inactive
13,CC1=C2[C@H]3OC(=O)[C@@H](C)[C@@H]3CC[C@@]2(C)C=CC1=O,inactive
14,CCC(=O)C(CCN(C)C)(c1ccccc1)c1ccccc1,inactive
15,CN(C)C(=S)SSC(=S)N(C)C,9.44 µM (active)
16,O=C(O)Cc1ccccc1,inactive
17,CN1C2CCC(C)(C)C1CC(OC(=O)C(O)(c1cccs1)c1cccs1)C2 (stereo not given),inactive
18,COc1ccc(C(=O)N2CCCC2=O)cc1,inactive
19,CN(C)CCc1c[nH]c2cccc(O)c12,inactive
20,Oc1ccc([C@H]2CNCc3c2ccc(O)c3O)cc1O,inactive

row,Structure (SMILES),Potency
1,CNC(=O)NC(O)C(Cl)(Cl)Cl (stereo not given),inactive
2,CC[C@H](O)C(C[C@H](C)N(C)C)(c1ccccc1)c1ccccc1,inactive
3,NC1(c2ccccc2)CCCCC1,inactive
4,CCOC(=O)C(c1c(O)c2ccccc2oc1=O)c1c(O)c2ccccc2oc1=O,inactive
5,COc1cc(N)c(Cl)cc1C(=O)NC1CN2CCC1CC2 (stereo not given),inactive
6,CC(C)NCC(O)c1ccc(N)c(C#N)c1 (stereo not given),inactive
7,CCOC(C(=O)OCCN(C)C)(c1ccccc1)c1ccccc1,inactive
8,C[C@H]1C(=O)O[C@@H]2CCN3CC=C(COC(=O)[C@](C)(O)[C@]1(C)O)[C@H]23,29.9 µM (active)
9,C[C@@H]1C[C@@H]([C@H](O)CC2CC(=O)NC(=O)C2)C(=O)[C@@H](C)C1,841 nM (active) and 3.32 µM (active)
10,O=C(N[C@H]1N=C(c2ccccc2F)c2cccc3c2N(CC3)C1=O)c1cc2ccccc2[nH]1,inactive
11,CCCOC(=O)Cc1ccc(OCC(=O)N(CC)CC)c(OC)c1,inactive
12,C1CN2CCC1CC2,inactive
13,CNC(C)Cc1ccc2c(c1)OCO2 (stereo not given),inactive
14,CC(Cc1ccccc1)NCc1ccccc1Cl (stereo not given),inactive
15,CNC(C)Cc1ccccc1OC (stereo not given),inactive
16,CC(C)(O)C(Cl)(Cl)Cl,inactive
17,Cc1c(Cl)c(=O)oc2cc(OP(=O)(OCCCl)OCCCl)ccc12,inactive
18,CN1CCc2cc(Cl)c(O)cc2[C@H]2c3ccccc3CC[C@@H]21,inactive
19,C[C@]12CC[C@H](O)CC1=CC[C@@H]1[C@@H]2CC[C@]2(C)C(=O)CC[C@@H]12,inactive
20,COc1cc(C[C@@H](C)N)c(OC)cc1Br,inactive
